Sampled rows, rich in hits. Any-hit rate of the full collection: about 5.9%.
VP16 counter = inhibits Gal4-VP16 luciferase reporter, ROR gamma counter-screen; Drosophila S2 Gal4-VP16 UAS-luciferase, luminescence, 20 h; Potency, µM (doses to about 53.6 µM), for the others: top-dose activity, negative = inhibition, actives largely listed as inhibitors; 310,000 tested, 3.5% active; AID 2546;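 further: Gal4-VP16 expression switched on by copper sulfate through the metallothionein promoter; potency means the concentration at half of the fitted maximal effect; nearly all actives have a fitted effect of over 50% in size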
TrxR1 substrate = substrates of rat thioredoxin reductase 1; O89049; Potency, µM (titrated, usually from 114 µM), without a hit: top-dose activity change, negative = substrate turnover; purified TrxR1 substrate turnover, NADPH consumption readout; 390,000 tested, 0.01% active; further: potency means the concentration at half of the fitted maximal effect; nearly all actives have a fitted effect of over 50% in size
Target sequence (O89049 whole entry, looked up): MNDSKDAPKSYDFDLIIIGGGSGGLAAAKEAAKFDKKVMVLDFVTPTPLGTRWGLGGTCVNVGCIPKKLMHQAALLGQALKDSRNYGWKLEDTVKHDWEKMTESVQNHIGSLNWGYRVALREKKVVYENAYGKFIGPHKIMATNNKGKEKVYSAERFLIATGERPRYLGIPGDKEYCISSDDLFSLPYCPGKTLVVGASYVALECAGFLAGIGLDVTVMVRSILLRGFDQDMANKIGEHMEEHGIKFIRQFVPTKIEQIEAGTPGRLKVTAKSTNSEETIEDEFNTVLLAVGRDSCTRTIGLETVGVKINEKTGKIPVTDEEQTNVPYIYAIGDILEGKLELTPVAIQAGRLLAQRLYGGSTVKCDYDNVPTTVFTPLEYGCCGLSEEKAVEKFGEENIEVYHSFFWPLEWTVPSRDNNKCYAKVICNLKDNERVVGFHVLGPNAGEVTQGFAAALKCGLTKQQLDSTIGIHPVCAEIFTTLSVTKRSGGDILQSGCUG
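Rat TrxR1, dispensed at 90 nM, was prereduced with 400 uM NADPH (final) for 5 min at ~22 deg C, then incubated with compound 15 min before 400 uM selenite. A first-read NADPH fluorescence drop versus no-compound background flagged substrates.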
TrxR1 inh = blocks rat thioredoxin reductase 1; recombinant rTrxR1, NADPH fluorescence consumption, selenite substrate; Potency, µM (top dose mostly 114 µM), without a hit: at the highest dose activity change, negative = inhibition, usual class: inhibitors; 390,000 tested, 1% active; further: potency means the concentration at half of the fitted maximal effect; nearly all actives have a fitted effect of over 65% in size
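Rat TrxR1 (90 nM in the dispensed reagent) was pre-reduced with 400 uM NADPH for 5 min at room temperature, then incubated with compound for 15 min. After 400 uM selenite was added, NADPH fluorescence (Ex 340/Em 450 nm) was followed for 8 min.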
RORg inh = ROR gamma (mouse) transcription inhibition | Drosophila S2 Gal4-RORgamma UAS-luciferase reporter, 20 h | Potency, µM (series often up to 53.6 µM), inactives show top-dose activity change, negative = inhibition, actives largely listed as inhibitors | 310,000 tested, 5.4% active | P51450 | AID 2551; further: potency means the concentration at half of the fitted maximal effect; nearly all actives have a fitted effect of over 60% in size
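Schneider cells (Drosophila), stable Gal4 DBD–ROR gamma + UAS-luc; 1 hr cmpd preincubation; Cu2+ induction 700 uM final; 20 hr ambient; luminescence.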
Coupling enz = coupling enzyme interference in Giardia aldolase counter-screen | coupling enzyme system counterscreen, AmpLite Red fluorescence | activity change, negative = inhibition, % at 58.2 µM, hits read low | 290,000 tested, 0.67% active | AID 2472; in the data active means activity change below about -30%
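Final compound at 57.5 uM, incubated 10 min at RT with coupling enzyme reagent (glyceraldehyde-3-phosphate), then 20 min with substrate and AmpLite Red detection. Fluorescence read at 525/598 nm; tests interference with the coupling assay, not aldolase inhibition.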
GALK inh = inhibitors of human galactokinase; P51570; Purified GALK, Kinase-Glo residual ATP luminescence; Potency, µM (top dose mostly 57.5 µM), without a hit: top-dose activity change, negative = inhibition, usual class: inhibitors; 270,000 tested, 0.007% active; further: potency means the concentration at half of the fitted maximal effect
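ATP-depletion format; final 35 uM ATP, 100 uM D-galactose, 5 nM enzyme; pH 8.0 HEPES/Mg2+ buffer; 60 min RT; luminescence read 10 min after detection reagent.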
* marks the source's active call; other numbers are inactive results; [ ] = another dose, or the depositor's remark. Unless noted, the call rests on the fitted dose curve; in most records, active means well fitted curve in the direction sought with a large enough effect; inconclusive means small, poorly fitted or top-dose-only effect, or another doubt; inactive means no such curve, though single readings can be large; an effect the other way counts as inactive or inconclusive. On the % scale 0 is the no-effect control and ±100 the full control effect.

`COc1ccc(CCNS(=O)(=O)c2c(C)nc3sccn3c2=O)cc1OC` gave TrxR1 substrate -12% and TrxR1 inh -11%.
`Clc1nssc1=Nc1ccccc1` gave VP16 counter inconclusive, TrxR1 substrate -12%, TrxR1 inh -64%, RORg inh inconclusive, Coupling enz 4 and GALK inh 4%.
`Cc1c(CC(=O)NCc2ccccc2Cl)c(=O)oc2cc(O)ccc12` gave TrxR1 substrate 861% and TrxR1 inh inconclusive.
`S=C(Nc1cccc(Cl)c1)N1CCN(Cc2ccccc2)CC1` gave VP16 counter inconclusive, TrxR1 substrate -7%, TrxR1 inh -19%, RORg inh 10µM*, Coupling enz 1 and GALK inh 0%.
`COc1ccc(OC)c(NC(=S)Nc2ccccc2)c1` gave VP16 counter 20µM*, TrxR1 substrate 0%[57.1 µM], TrxR1 inh 37%[57.1 µM], RORg inh inconclusive, Coupling enz 0 and GALK inh -3%.
`CCOC(=O)C1(C(=O)OCC)CC1c1ccccc1` (configuration not stated) gave VP16 counter 26%, TrxR1 substrate 10%[57.1 µM], TrxR1 inh 11%[57.1 µM], RORg inh -15%, Coupling enz 0 and GALK inh 0%.
`FC(F)Sc1ccc(NC(=S)NC(c2ccccc2)c2ccccc2)cc1` gave VP16 counter inconclusive, TrxR1 substrate -5%[11.4 µM], TrxR1 inh -19%[11.4 µM], RORg inh 7.1µM*, Coupling enz -1 and GALK inh 4%.
For CCCCCCCCCCCNC(=O)c1ccoc1C the results were VP16 counter -6%, TrxR1 substrate -5%, TrxR1 inh 20µM*, RORg inh -7%, Coupling enz 0 and GALK inh -3%.
For CC(C)NC(=O)COC(=O)/C=C/c1ccc(F)cc1 the results were VP16 counter -8%, TrxR1 substrate -7%, TrxR1 inh -10%, RORg inh 18%, Coupling enz 0 and GALK inh -1%.
CCOC(=O)N1CCN(c2nc(-c3cccs3)cc(C(F)(F)F)n2)CC1 was read as VP16 counter -14%, TrxR1 substrate 13%[57.1 µM], TrxR1 inh 20%[57.1 µM], RORg inh inconclusive and Coupling enz 7.
`N#CC(=C(O)COC(=O)c1ccc2c(c1)OCCO2)c1nc2ccccc2[nH]1` gave TrxR1 substrate -6% and TrxR1 inh -10%.
Screening Cc1ccc(N=Nc2c(N)[nH]n3c(=O)cc(C)nc23)cc1 returned VP16 counter -24%, TrxR1 substrate -22%, TrxR1 inh -18%, RORg inh 10µM*, Coupling enz -2 and GALK inh 1%.
Screening O=C(/C=C/Nc1ccccc1)c1ccccc1 returned VP16 counter 5%, TrxR1 substrate 1%, TrxR1 inh -2%, RORg inh -6%, Coupling enz 1 and GALK inh 6%.
Clc1ccc(C2Nc3cccc4cccc(c34)N2)cc1 was read as VP16 counter -7%, TrxR1 substrate 5%, TrxR1 inh 35µM*, RORg inh -21%, Coupling enz -5 and GALK inh -3%.
For CSc1ccc(NC(=O)Nc2cccn(Cc3ccccc3F)c2=O)cc1 the results were VP16 counter -9%, TrxR1 substrate 5%[57.1 µM], TrxR1 inh 15%[57.1 µM], RORg inh 2%, Coupling enz 0 and GALK inh 2%.
Cc1ccccc1-c1nc(CN2CCN(C(=O)c3ccco3)CC2)c(C)o1 was read as VP16 counter 10%, TrxR1 substrate -6%, TrxR1 inh 56µM*, RORg inh -30%, Coupling enz 3 and GALK inh -3%.
`Cn1nnnc1SCC(=O)Nc1nc(-c2ccccc2)c(-c2ccccc2)o1` gave VP16 counter inconclusive, TrxR1 substrate 15%[57.1 µM], TrxR1 inh 13%[57.1 µM], RORg inh 10µM*, Coupling enz 3 and GALK inh -3%.
O=C(O)C(Cc1ccccc1)N1C(=O)/C(=C/C=C/c2ccco2)SC1=S (configuration not stated) was read as VP16 counter -1%, TrxR1 substrate -14%, TrxR1 inh 20µM*, RORg inh -2%, Coupling enz 1 and GALK inh 1%.
`Cc1ccc(-n2c(-c3cc(C)n(C)n3)n[nH]c2=S)cc1` gave VP16 counter -2%, TrxR1 substrate 0%, TrxR1 inh -32%, RORg inh 11µM*, Coupling enz 3 and GALK inh -1%.
For COCCCn1c(C23CC4CC(CC(C4)C2)C3)n[nH]c1=S the results were VP16 counter 6.3µM*, TrxR1 substrate -3%, TrxR1 inh -15%, RORg inh 5µM*, Coupling enz 1 and GALK inh 3%.
For CC(=O)c1ccc(C2CC34CN(Cc5cccc(Cl)c5)S(=O)(=O)C3CC2O4)cc1 (configuration not stated) the results were VP16 counter 13%, TrxR1 substrate -1%, TrxR1 inh 12%[57.1 µM], RORg inh 2% and Coupling enz 4.
For O=C1NCCCc2c1oc1ccc(O)cc21 the results were VP16 counter inconclusive, TrxR1 substrate 1%[57.1 µM], TrxR1 inh 4%[57.1 µM], RORg inh 20%, Coupling enz 2 and GALK inh 0%.
For Oc1ccc(F)c2cccnc12 the results were VP16 counter 4.5µM*, TrxR1 substrate -11%[57.1 µM], TrxR1 inh 26%[57.1 µM], RORg inh 2.8µM*, Coupling enz -4 and GALK inh 2%.
Screening FC(F)(F)c1ccc(NC(=S)NCc2ccccc2)cc1 returned VP16 counter inconclusive, TrxR1 substrate -3%[57.1 µM], TrxR1 inh -7%[57.1 µM], RORg inh 4.5µM*, Coupling enz -2 and GALK inh -4%.
COc1ccccc1NCC(=O)N/N=C/c1cccnc1 was read as VP16 counter -9%, TrxR1 substrate -9%, TrxR1 inh 3%, RORg inh 16%, Coupling enz -5 and GALK inh -2%.
Screening CC(C)CCNC(=O)CSc1nnc(-c2ccc(S(=O)(=O)N3CCCC3)cc2)n1C returned VP16 counter -6%, TrxR1 substrate 9%, TrxR1 inh 13%, RORg inh -1%, Coupling enz -4 and GALK inh 0%.
For Cc1cc(C(=O)Nc2ccccn2)no1 the results were TrxR1 substrate -4%, TrxR1 inh 18%, RORg inh 7%[0.365 µM], Coupling enz -1 and GALK inh -1%.

High-throughput results as filed in PubChem BioAssay.
